{"source": "PubChem BioAssay AID540259", "about": "(Broad Institute, 2011)", "note": "Measured potencies and affinities stand elsewhere. Activity calls are given as the source filed them.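 Rule for the calls: active = cell killing, meaning signal decrease, with fitted half-maximal dose at or below ten times the top valid tested dose; inconclusive = poor fit, or flat curve with 30 to 70% signal loss; inactive = the rest.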"}
{"experiment": "HeLa cell cytotoxicity, dose response, cytotoxicity control for MITF activator project, CellTiter-Glo luminescence, cherry-pick samples (AID 540259)", "conditions": "HeLa viability, CellTiter-Glo ATP luminescence, 24 h; series mostly up to 35 µM"}
{"compound": "COC(=O)Cc1ccc(OCc2ccc(Cl)nc2)cc1", "outcome": "inactive"}
{"compound": "O=Cc1ccc(OCc2ccc3ccccc3c2)cc1", "outcome": "inactive"}
{"compound": "Cn1c2ccccc2c(=O)c2cc(C#Cc3ccccn3)ccc21", "outcome": "inactive"}
{"compound": "O=c1nc(/C=C/c2ccc(O)c(O)c2)oc2ccccc12", "outcome": "inactive"}
{"compound": "CCn1c(C(=O)NC2CCC(C)CC2)cc2sccc21", "note": "(stereo unspecified)", "outcome": "inactive"}
{"compound": "O=C(N/N=C/c1ccc(OC(=O)c2ccccc2Cl)cc1)c1ccccn1", "outcome": "inactive"}
{"compound": "CCc1nc2oc3ccccc3c(=O)c2cc1C(=O)OC", "outcome": "inactive"}
{"compound": "COc1ccc(-c2cn(CC3CCCCC3)nn2)cc1", "outcome": "inactive"}
{"compound": "Cc1cc(NC(=O)c2ccc(Cl)cc2)no1", "outcome": "inactive"}
{"compound": "COc1ccc(Oc2nnc(C)c3ccccc23)cc1", "outcome": "inactive"}
{"compound": "COC(=O)c1ccc(Nc2ncnc3sccc23)cc1", "outcome": "inactive"}
{"compound": "C=CCNc1nc(-c2ccc(Cl)cc2)cs1", "outcome": "inactive"}
{"compound": "COc1ccc(C(=O)CN2Cc3ccccc3C2=N)cc1", "outcome": "inactive"}
{"compound": "O=C(NCCSc1ccccn1)c1ccc(Cl)cc1Cl", "outcome": "inactive"}
{"compound": "CCc1ccc(C(=O)N/N=C(\\C)c2cccnc2)s1", "outcome": "inactive"}
{"compound": "CCC(=O)Nc1sc(C(=O)Nc2ccccc2F)c(C)c1C(=O)OC", "outcome": "inactive"}
{"compound": "C/C(=C\\C(=O)c1cccnc1)Nc1ccc(C)c(C)c1", "outcome": "inactive"}
{"compound": "COc1ccc(NC(=S)c2ccccc2)cc1", "outcome": "inactive"}
{"compound": "C#CCSc1nnc(-c2ccc(O)cc2)o1", "outcome": "inactive"}
{"compound": "Nc1nc(COc2ccc3ccccc3c2)cs1", "outcome": "inactive"}
{"compound": "O=C(NC1CCCCCC1)c1cc2c(=O)n3ccccc3nc2s1", "outcome": "inactive"}
{"compound": "COc1ccc(/C=C2\\CCn3c2nc2ccccc2c3=O)cc1OC", "outcome": "inactive"}
{"compound": "COc1cc(SC)ccc1C(=O)NCC1CCCCC1", "outcome": "inactive"}
{"compound": "Cc1cccc(-c2nc(C#N)c(NC3CCCCC3)o2)c1", "outcome": "inactive"}
{"compound": "COC(=O)C(Cc1ccc(O)cc1)N1Cc2ccccc2C1=O", "note": "(stereo unspecified)", "outcome": "inactive"}
{"compound": "COc1ccc(C(=O)c2ccc(CC#N)s2)cc1", "outcome": "inactive"}
{"compound": "O=C(c1noc2c1CCCC2)N1CCc2ccccc2C1", "outcome": "inactive"}
{"compound": "CC(=O)Nc1ccc2c(c1)ncn2-c1ccccc1", "outcome": "inactive"}
{"compound": "COc1ccc(-c2c(C)nc3c(-c4ccsc4)cnn3c2N)cc1", "outcome": "inactive"}
{"compound": "COC(=O)c1ccc(-c2ccc(Cl)cc2)nc1C", "outcome": "inactive"}
{"compound": "COc1ccc(C2Nc3ccccc3C(=O)N2c2ccc(C)cc2)cc1Cn1nnc2ccccc21", "note": "(stereo unspecified)", "outcome": "inactive"}
{"compound": "Cc1ccc2cc(/C=N/Nc3ccc(C(=O)O)cc3)c(Cl)nc2c1", "outcome": "inactive"}
{"compound": "Clc1ccc(-c2nc(C3CCCCC3)no2)cc1", "outcome": "inactive"}
{"compound": "Clc1ccc(-c2cc(CSc3ccccc3)on2)cc1", "outcome": "inactive"}
{"compound": "O=C(NCc1ccc2c(c1)OCO2)Nc1cccc(Cl)c1", "outcome": "inactive"}
{"compound": "CCC(=O)N1CCc2nc(-c3ccccc3)sc2C1", "outcome": "inactive"}
